Values without a mark were called inactive.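 Rule for the calls: active = curve rank above 3; inactive = curve rank 0.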
The molecules below were run on KeratinoSens (HaCaT ARE-luciferase) cells (assay: Nrf2/ARE luciferase activation call in qHTS KeratinoSens assay (1 = active, 0 = inactive)).

| SMILES | Nrf2/ARE luciferase activation call |
| --- | --- |
| CCCn1cc[n+](C)c1.O=S(=O)([N-]S(=O)(=O)C(F)(F)F)C(F)(F)F | not active ARE inducer (skin sensitizer alert) |
| C[C@H]1[C@@H]2Cc3ccc(O)cc3[C@@]1(C)CCN2C.C[C@H]1[C@@H]2Cc3ccc(O)cc3[C@@]1(C)CCN2C.O=C(O)/C=C/C(=O)O | not active ARE inducer (skin sensitizer alert) |
| CCC(COC(=O)c1cc(OC)c(OC)c(OC)c1)(c1ccccc1)N(C)C.O=C(O)/C=C\C(=O)O (stereo unspecified) | not active ARE inducer (skin sensitizer alert) |
| C[N+](C)(C)CCO.O=S(=O)([N-]S(=O)(=O)C(F)(F)F)C(F)(F)F | not active ARE inducer (skin sensitizer alert) |
| CC[N+]1(C)CCCC1.O=S(=O)([N-]S(=O)(=O)C(F)(F)F)C(F)(F)F | not active ARE inducer (skin sensitizer alert) |
| CCCCCCCCCCCCOS(=O)(=O)O.OCCN(CCO)CCO | not active ARE inducer (skin sensitizer alert) |
| CCCCCCCCCCCC(=O)O.OCCN(CCO)CCO | not active ARE inducer (skin sensitizer alert) |
| CC(C)=CCN1CC[C@@]2(C)c3cc(O)ccc3C[C@@H]1[C@@H]2C.O=C(O)CCC(=O)O | not active ARE inducer (skin sensitizer alert) |
| O=C(O)c1ccccc1O.Oc1cccc2cccnc12 | not active ARE inducer (skin sensitizer alert) |
| CCC[N+]1(C)CCCCC1.O=S(=O)([N-]S(=O)(=O)C(F)(F)F)C(F)(F)F | not active ARE inducer (skin sensitizer alert) |
| CCn1cc[n+](C)c1.O=S(=O)([N-]S(=O)(=O)C(F)(F)F)C(F)(F)F | not active ARE inducer (skin sensitizer alert) |
| O=C(O)c1ccccc1O.OCCN(CCO)CCO | not active ARE inducer (skin sensitizer alert) |
| CCn1cc[n+](C)c1C.O=S(=O)([N-]S(=O)(=O)C(F)(F)F)C(F)(F)F | not active ARE inducer (skin sensitizer alert) |
| CCCCCCCCCCCCCC[P+](CCCCCC)(CCCCCC)CCCCCC.O=S(=O)([N-]S(=O)(=O)C(F)(F)F)C(F)(F)F | not active ARE inducer (skin sensitizer alert) |
| C[C@H](CN1CCOCC1)C(C(=O)N1CCCC1)(c1ccccc1)c1ccccc1.O=C(O)[C@H](O)[C@@H](O)C(=O)O | not active ARE inducer (skin sensitizer alert) |
| CC[S+](C)CC.O=S(=O)([N-]S(=O)(=O)C(F)(F)F)C(F)(F)F | not active ARE inducer (skin sensitizer alert) |
| CCCCn1cc[n+](C)c1.O=S(=O)([N-]S(=O)(=O)C(F)(F)F)C(F)(F)F | not active ARE inducer (skin sensitizer alert) |
| CCCCCCCCCCCCCCCCCC(=O)[O-].OCC[NH+](CCO)CCO | active ARE inducer (skin sensitizer alert) |

| SMILES | Nrf2/ARE luciferase activation call |
| --- | --- |
| CCCC[P+](CC)(CCCC)CCCC.CCOP(=O)([O-])OCC | not active ARE inducer (skin sensitizer alert) |
| CC[S+](CC)CC.O=S(=O)([N-]S(=O)(=O)C(F)(F)F)C(F)(F)F | not active ARE inducer (skin sensitizer alert) |
| O=C(O)CC(O)(CC(=O)O)C(=O)O.Oc1cccc2cccnc12 | active ARE inducer (skin sensitizer alert) |
| CCC[n+]1ccn(C)c1C.O=S(=O)([N-]S(=O)(=O)C(F)(F)F)C(F)(F)F | not active ARE inducer (skin sensitizer alert) |
| CCCC[N+]1(C)CCCCC1.O=S(=O)([N-]S(=O)(=O)C(F)(F)F)C(F)(F)F | not active ARE inducer (skin sensitizer alert) |
| O=C(O)/C=C\C(=O)O.c1ccc2nc(N3CCNCC3)ccc2c1 | not active ARE inducer (skin sensitizer alert) |
| CCCCCCn1cc[n+](C)c1.O=S(=O)([O-])C(F)(F)F | not active ARE inducer (skin sensitizer alert) |
| CCC[N+]1(C)CCCC1.O=S(=O)([N-]S(=O)(=O)C(F)(F)F)C(F)(F)F | not active ARE inducer (skin sensitizer alert) |
| CCN(C)C(=O)Oc1cccc([C@H](C)N(C)C)c1.O=C(O)[C@@H](O)[C@H](O)C(=O)O | not active ARE inducer (skin sensitizer alert) |
| CCCCn1cc[n+](C)c1C.O=S(=O)([N-]S(=O)(=O)C(F)(F)F)C(F)(F)F | not active ARE inducer (skin sensitizer alert) |
| CCCCCCn1cc[n+](C)c1.O=S(=O)([N-]S(=O)(=O)C(F)(F)F)C(F)(F)F | not active ARE inducer (skin sensitizer alert) |
| CCCC[N+](C)(C)C.O=S(=O)([N-]S(=O)(=O)C(F)(F)F)C(F)(F)F | not active ARE inducer (skin sensitizer alert) |
| CCCC[N+](C)(CCCC)CCCC.O=S(=O)([N-]S(=O)(=O)C(F)(F)F)C(F)(F)F | not active ARE inducer (skin sensitizer alert) |
| O=C(O)/C=C/C(=O)O.O=C(O)/C=C/C(=O)O.c1ccc(CN2CCNCC2)cc1 | not active ARE inducer (skin sensitizer alert) |
| CCCC[N+]1(C)CCCC1.O=S(=O)([N-]S(=O)(=O)C(F)(F)F)C(F)(F)F | not active ARE inducer (skin sensitizer alert) |
| CCN(CC)CCc1c[nH]c2ccccc12.CCN(CC)CCc1c[nH]c2ccccc12.O=C(O)/C=C/C(=O)O | not active ARE inducer (skin sensitizer alert) |
| CC(=O)[O][Cr]([OH])[O]C(C)=O.CC(=O)[O][Cr]([OH])[O]C(C)=O.CC(=O)[O][Cr]([O]C(C)=O)[O]C(C)=O | not active ARE inducer (skin sensitizer alert) |
| CCCCCCCCn1cc[n+](C)c1.O=S(=O)([N-]S(=O)(=O)C(F)(F)F)C(F)(F)F | not active ARE inducer (skin sensitizer alert) |

From the supplement of paper PMC10933113
